Consider 39 sequences from paper PMC10812921, “Transcriptional Coactivator BOB1 (OBF1, OCA-B) Modulates the Specificity of DNA Recognition by the POU-Domain Factors OCT1 and OCT2 in a Monomeric Configuration”.

Chain of POU1 (OCT1 POU domain) (P14859 260-458): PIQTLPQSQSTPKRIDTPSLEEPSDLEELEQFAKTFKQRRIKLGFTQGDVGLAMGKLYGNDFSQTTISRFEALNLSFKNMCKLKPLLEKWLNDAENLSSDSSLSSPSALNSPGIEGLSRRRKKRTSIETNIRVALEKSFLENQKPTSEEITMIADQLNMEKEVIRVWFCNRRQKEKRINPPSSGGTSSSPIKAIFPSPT

The experiment deals with POU1 (OCT1 POU domain) (human, UniProt P14859 260-458). Description: EMSA-SELEX-seq; no BOB1; 20 mM Tris-HCl pH 7.6, 140 mM NaCl, 10% glycerol, 0.5 mM EDTA, 0.05% Triton X-100, 0.1 mg/mL BSA, 0.1 mg/mL poly(dI-dC), 5 mM DTT, room temperature, 20 min; high values mean tight binding. Conditions: protein: recombinant; dsDNA, one strand shown. An outline of the steps:
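Binding preference is reported as the percentage of sequenced 8-mers that match a motif pattern. Tagged POU-domain proteins were made in E. coli BL21, purified under denaturing conditions and renatured. A 30 ng portion was combined with 300 ng of a PCR-amplified double-stranded random 35-nt library, with or without 28 ng coactivator protein, in 20 μL Tris–HCl pH 7.6 binding buffer for 20 min at RT. Complex bands were excised from native 6% PAGE, eluted and PCR-amplified over four rounds before Illumina sequencing.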
In general terms: Mobility shift assays separate free from complexed probe on a gel.
Regarding ACTAGAAG, the binding signal was 0.0229 % of ANNNNAAN 8-mers.

In the case of AATTGAAC, the binding signal is 0.0492 % of ANNNNAAN 8-mers.

Take AAAACAAG: the binding signal is 0.0641 % of ANNNNAAN 8-mers.

Regarding AAACAAAC, the binding signal was 0.066 % of ANNNNAAN 8-mers.

As for ATCACAAC, the binding signal was 0.0194 % of ANNNNAAN 8-mers.

As for AACAAAAT, the binding signal is 0.119 % of ANNNNAAN 8-mers.

As to ACAAGAAT, the binding signal is 0.0454 % of ANNNNAAN 8-mers.

Consider AGAGAAAA, for which the binding signal is 0.0702 % of ANNNNAAN 8-mers.

Take AGCGCAAT: the binding signal was 0.0278 % of ANNNNAAN 8-mers.

Regarding ACATAAAC, the binding signal is 0.087 % of ANNNNAAN 8-mers.

As to ACCAAAAT, the binding signal was 0.0446 % of ANNNNAAN 8-mers.

Consider AGTTGAAG, for which the binding signal was 0.0355 % of ANNNNAAN 8-mers.

Take AGCGGAAA: the binding signal was 0.0378 % of ANNNNAAN 8-mers.

As to AGAGCAAT, the binding signal was 0.0355 % of ANNNNAAN 8-mers.

On to ATATTAAT, for which the binding signal is 0.424 % of ANNNNAAN 8-mers.

Consider AAGTCAAT, for which the binding signal is 0.0667 % of ANNNNAAN 8-mers.

With ATGCCAAG, the binding signal was 0.0305 % of ANNNNAAN 8-mers.

Turning to AGCAAAAC, the binding signal was 0.0481 % of ANNNNAAN 8-mers.

Consider ATATAAAA, for which the binding signal is 0.103 % of ANNNNAAN 8-mers.

In the case of ACTATAAC, the binding signal is 0.0156 % of ANNNNAAN 8-mers.

On to ATGTAAAG, for which the binding signal is 0.489 % of ANNNNAAN 8-mers.

For the sequence ATGCAAAA, the binding signal is 1.5 % of ANNNNAAN 8-mers.

Turning to AGGAGAAC, the binding signal was 0.0275 % of ANNNNAAN 8-mers.

As for AGCTAAAC, the binding signal is 0.0187 % of ANNNNAAN 8-mers.

For the sequence ACGACAAG, the binding signal is 0.0175 % of ANNNNAAN 8-mers.

In the case of AGGGTAAA, the binding signal is 0.0706 % of ANNNNAAN 8-mers.

On to AATCTAAT, for which the binding signal was 0.116 % of ANNNNAAN 8-mers.

As to ATAGGAAG, the binding signal is 0.0576 % of ANNNNAAN 8-mers.

For the sequence ACTTGAAG, the binding signal is 0.0198 % of ANNNNAAN 8-mers.

As for ACCAGAAT, the binding signal was 0.032 % of ANNNNAAN 8-mers.

For AGAGCAAG, the binding signal was 0.0156 % of ANNNNAAN 8-mers.

Regarding ATTCAAAT, the binding signal was 1.58 % of ANNNNAAN 8-mers.

Take ACCACAAT: the binding signal is 0.0179 % of ANNNNAAN 8-mers.

Consider AGTGTAAA, for which the binding signal was 0.0576 % of ANNNNAAN 8-mers.

On to AGCTCAAG, for which the binding signal is 0.0183 % of ANNNNAAN 8-mers.

Take ACGCGAAT: the binding signal was 0.0389 % of ANNNNAAN 8-mers.

As for ATGCGAAA, the binding signal is 0.0835 % of ANNNNAAN 8-mers.

As for AGAAAAAT, the binding signal is 0.0946 % of ANNNNAAN 8-mers.

In the case of ATATTAAA, the binding signal is 0.297 % of ANNNNAAN 8-mers.
